Experiment in all cases: yeast three-hybrid, YBZ-1, SC-Leu-His + 0.5 mM 3-AT, 4 days
Settings in all cases: tags: N-Gal4 AD-HA kept; label: inside an RPR1-promoter hybrid RNA with tandem MS2 sites; ssRNA

The target in one experiment is PUM1 PUF domain R5-RMS (Homo sapiens, UniProt Q14671 828-1176, C1007R;R1008M;Q1011S). The essentials:
(§1)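 A centromeric plasmid in strain YBZ-1 co-expressed Pumilio-1 PUF domain libraries, randomized at the three base-contacting residues of each repeat, with matching RNA elements; the strain carries a LexA–MS2 coat fusion and a HIS3 reporter. After four days on SC-Leu (input) or SC-Leu-His + 0.5 mM 3-AT (selection), the repeat regions were PCR-amplified and Illumina-sequenced. The interaction score is the log change in variant frequency from input to selection, using log2 and a pseudocount of 1 where absent.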

In another experiment the target is PUM1 PUF domain R5-HFF (Homo sapiens, UniProt Q14671 828-1176, C1007H;R1008F;Q1011F). The essentials:
as §1

For another experiment, the target named is PUM1 PUF domain R5-QGC (Homo sapiens, UniProt Q14671 828-1176, C1007Q;R1008G;Q1011C). The essentials: as §1
For the next experiment, the target named is PUM1 PUF domain R5-KDR (Homo sapiens, UniProt Q14671 828-1176, C1007K;R1008D;Q1011R). The gist of the method: as §1
For the next experiment, the target named is PUM1 PUF domain R5-KRL (Homo sapiens, UniProt Q14671 828-1176, C1007K;Q1011L). The gist of the method: as §1
A further experiment deals with PUM1 PUF domain R7-RPM (Homo sapiens, UniProt Q14671 828-1176, S1079R;N1080P;E1083M). The gist of the method: as §1
Another experiment concerns the target PUM1 PUF domain R7-RRE (Homo sapiens, UniProt Q14671 828-1176, S1079R;N1080R). The gist of the method:
as §1

Another experiment addresses PUM1 PUF domain R3-IWL (Homo sapiens, UniProt Q14671 828-1176, C935I;R936W;Q939L). The gist of the method:
as §1

Another experiment concerns the target PUM1 PUF domain R8-RYG (Homo sapiens, UniProt Q14671 828-1176, N1122R;Q1126G). The essentials:
as §1

The target in the next experiment is PUM1 PUF domain R4-GHP (Homo sapiens, UniProt Q14671 828-1176, N971G;Q975P). The essentials:
as §1

The next experiment has as its target PUM1 PUF domain R3-SSE (Homo sapiens, UniProt Q14671 828-1176, C935S;R936S;Q939E). The essentials:
as §1

In another experiment the target is PUM1 PUF domain R8-RFQ (Homo sapiens, UniProt Q14671 828-1176, N1122R;Y1123F). The gist of the method:
as §1

For another experiment, the target named is PUM1 PUF domain R3-DYA (Homo sapiens, UniProt Q14671 828-1176, C935D;R936Y;Q939A). The gist of the method:
as §1

The next experiment has as its target PUM1 PUF domain R4-PYV (Homo sapiens, UniProt Q14671 828-1176, N971P;H972Y;Q975V). The gist of the method: as §1
The target in another experiment is T1, PUM1 PUF domain R6-DFQ (Homo sapiens, UniProt Q14671 828-1176, N1043D;Y1044F).
T1 sequence: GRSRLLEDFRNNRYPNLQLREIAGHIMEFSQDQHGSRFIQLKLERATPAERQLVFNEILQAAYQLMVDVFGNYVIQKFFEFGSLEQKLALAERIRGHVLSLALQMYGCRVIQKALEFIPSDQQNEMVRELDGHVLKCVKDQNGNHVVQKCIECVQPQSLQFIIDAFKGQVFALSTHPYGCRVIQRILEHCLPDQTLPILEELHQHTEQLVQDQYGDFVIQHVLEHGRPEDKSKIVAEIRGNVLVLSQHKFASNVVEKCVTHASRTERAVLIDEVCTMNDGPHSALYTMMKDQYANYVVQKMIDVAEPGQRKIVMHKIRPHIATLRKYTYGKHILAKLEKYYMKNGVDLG
The gist of the method: as §1

Regarding “GGCUAGAACUAGUGGAUCCCCCGGCGCCCGGCGGCUCGAGCCCGGGUAAGUGUUAAUAGUCUGCAUGCCGCCGGGCGCCAUGCCUGCAGGUCGACUCUAGAAAACAUG”, the binding signal is 2.79 log2 enrichment (interaction score) with PUM1 PUF domain R5-RMS; 3.86 log2 enrichment (interaction score) in the experiment with PUM1 PUF domain R5-HFF; 2.19 log2 enrichment (interaction score) with PUM1 PUF domain R5-QGC; 2.77 log2 enrichment (interaction score) with PUM1 PUF domain R5-KDR; 3 log2 enrichment (interaction score) with PUM1 PUF domain R5-KRL.

Take “GGCUAGAACUAGUGGAUCCCCCGGCGCCCGGCGGCUCGAGCCCGGGUAAGUGUGAAUAGUCUGCAUGCCGCCGGGCGCCAUGCCUGCAGGUCGACUCUAGAAAACAUG”: the binding signal with PUM1 PUF domain R5-KRL is 0.47 log2 enrichment (interaction score).

For “GGCUAGAACUAGUGGAUCCCCCGGCGCCCGGCGGCUCGAGCCCGGGUAAGUCUAAAUAGUCUGCAUGCCGCCGGGCGCCAUGCCUGCAGGUCGACUCUAGAAAACAUG”, the values for the binding signal with PUM1 PUF domain R7-RPM and in the experiment with PUM1 PUF domain R7-RRE were 0.93 log2 enrichment (interaction score) and 3.75 log2 enrichment (interaction score), respectively.

Turning to “GGCUAGAACUAGUGGAUCCCCCGGCGCCCGGCGGCUCGAGCCCGGGUAAGUGUAAAUAGUCUGCAUGCCGCCGGGCGCCAUGCCUGCAGGUCGACUCUAGAAAACAUG”, the binding signal with PUM1 PUF domain R3-IWL was 4.86 log2 enrichment (interaction score); with PUM1 PUF domain R8-RYG, 5.75 log2 enrichment (interaction score); in the experiment with PUM1 PUF domain R4-GHP, 5.41 log2 enrichment (interaction score); in the experiment with PUM1 PUF domain R3-SSE, 0.23 log2 enrichment (interaction score); in the experiment with PUM1 PUF domain R8-RFQ, 2.11 log2 enrichment (interaction score); in the experiment with PUM1 PUF domain R3-DYA, 5.02 log2 enrichment (interaction score). Moreover, the binding signal with PUM1 PUF domain R4-PYV is 5.22 log2 enrichment (interaction score); in the experiment with PUM1 PUF domain R5-KRL, 1.09 log2 enrichment (interaction score); in the experiment with PUM1 PUF domain R6-DFQ, 8.15 log2 enrichment (interaction score).

For the origin of these results see publication PMC8384837, “Expanding the binding specificity for RNA recognition by a PUF domain”.
